Results: PubChem BioAssay (NCATS)
Several values for one entry are separate records, joined by “and”; a condition that tells them apart may be missing. Equal entries are not always repeated. Results filed as inconclusive are left out. Unmarked numbers belong to inactive results. Activity calls are given as the source filed them. The call rests on the fitted dose curve; in most records, active means well fitted activation curve with a large enough effect; inconclusive means small, poorly fitted or top-dose-only effect; inactive means flat fitted curve, though single readings scatter.

assay: Cellular Toxicity (caspase-3) Jurkat (AID 655); details: Jurkat caspase-3 activation, luminescence; series mostly up to 92.2 µM; caspase-3 activation: at the top concentration;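 further: cells exposed to compound for 16 h at 37 °C before reading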
Excerpt: NIH Chemical Genomics Center [NCGC]
NIH Molecular Libraries Screening Centers Network [MLSCN]
National Institutes of Environmental Health Sciences [NIEHS]
National Toxicology Program [NTP]
We have developed a 1536-well cell-based assay for quantitative high throughput screening (qHTS) against a number of cell lines to determine in vitro caspase 3/7 of small molecules. This particular assay uses the Jurkat cell line which is derived from human T cell leukemia.
NCGC Assay Protocol Summary:
The Caspase-Glo 3/7 assay (Promega) is a homogeneous method to measure caspase-3 and caspase-7 activities in cultured cells. The quantitation of caspase 3/7 activity is based on the cleavage of a peptide-aminoluciferin substrate. After caspase cleaves the substrate the free aminoluciferin is liberated and serves as the substrate of luciferase, which generates the light. The luminescent signal is proportional to amount of caspase 3/7 activity present.
Using the Caspase-Glo 3/7 assay, the amount of caspase 3/7 activity was measured in the Jurkat cell line with complete culture medium following compound treatment for 16 hours. The assay was performed in opaque white 1536-well plates. In the screen, tamoxifen and doxorubicin were used as positive controls. Library compounds were measured for their ability to cause the activation of caspase 3/7 in the cell line, as reflected by an increase in luminescence signal, in a concentration-dependent manner. Data were normalized to the controls for basal activity (DMSO only) and 100% stimulation (100 uM tamoxifen). AC50 values were determined from concentration-response data modeled with the standard Hill equation.
qHTS protocol for caspase 3/7 assay in Jurkat cells
[Step] [Parameter] [Value] [Description]
1. Reagent; 5 uL; 5000 Jurkat cells/well
3. Controls; 23 nL; Tamoxifen 0.23 uM to 100 uM & Doxorubicin 7.0 pM to 100 uM
4. Time; 16 hr; 37 °C incubation
5. Reagent; 5 uL; Caspase-Glo 3/7 reagent
6. Time; 20 min; Room Temperature
7. Detection; Luminescence; Viewlux plate reader
Keywords: caspase 3/7, apoptosis, Jurkat cell line, luminescence, NTPHTS, NTPHTS_NCGC, NIEHS, EPA, DSSTox, MLSMR, MLSCN, NIH Roadmap, qHTS, NCGC
Potency means the concentration at half of the fitted maximal effect.

Compound | Potency | caspase-3 activation [%]
COc1ccc2[nH]cc(CCNC(C)=O)c2c1 | inactive | –
CC(C)C(=O)Nc1ccc([N+](=O)[O-])c(C(F)(F)F)c1 | – | 5.02
Cc1cn([C@H]2C=C[C@@H](CO)O2)c(=O)[nH]c1=O | inactive | –
CC(C)NCC(O)c1ccc(O)c(O)c1 (stereo not given) | – | 0.703
O=c1[nH]cc(F)c(=O)[nH]1 | – | 0.0746
N[C@@H](Cc1c[nH]c2ccc(O)cc12)C(=O)O | – | -0.871
Cc1cn([C@H]2C[C@H](N=[N+]=[N-])[C@@H](CO)O2)c(=O)[nH]c1=O | – | 0.426
COc1cc2c(c(OC)c1OC)-c1ccc(OC)c(=O)cc1[C@@H](NC(C)=O)CC2 | 3.98 nM (active) and 3.16 nM (active) | –
Cn1c(=O)c2[nH]cnc2n(C)c1=O | – | -0.505
COc1ccc(CCN(C)CCCC(C#N)(c2ccc(OC)c(OC)c2)C(C)C)cc1OC (stereo not given) | – | 1.93
COc1ccc2c(c1)c(CC(=O)O)c(C)n2C(=O)c1ccc(Cl)cc1 | – | 0.621
Clc1ccc(C(c2ccccc2Cl)C(Cl)Cl)cc1 (stereo not given) | – | 15.8
Cn1c(=O)c2c(ncn2C)n(C)c1=O | – | -1.95
CCC1(c2ccccc2)C(=O)NCNC1=O | – | -1.03
Nc1ccn([C@H]2CC[C@@H](CO)O2)c(=O)n1 | – | -1.06
Nc1c2c(nc3ccccc13)CCCC2 | – | 19.1
O=c1c(-c2ccc(O)cc2)coc2cc(O)cc(O)c12 | – | 13.8
NCCS(=O)(=O)O | – | 1.78
NS(=O)(=O)c1cc2c(cc1Cl)NCNS2(=O)=O | – | 2.45
Cc1ccc(-c2cc(C(F)(F)F)nn2-c2ccc(S(N)(=O)=O)cc2)cc1 | – | 2.7
